# From PubChem BioAssay (Tox21)
# “And” between values parts separate entries of the source, which are not always exact repeats. Equal values may be shown once. Values without a mark were called inactive. Results filed as inconclusive are left out. Entries that show only a call come without a potency. The source made the active and inactive calls. Unless noted, calls come from the whole dose curve; as a rule, active = well fitted curve in the direction sought with a large enough effect in the repeat runs; inconclusive = weak or mixed curves; inactive = no such curve, though single readings can be large; an effect the other way counts as inactive or inconclusive.
# Experiments:
# [1] = biological target: Progesterone receptor (Homo sapiens) (UniProt P06401); assay: qHTS assay to identify small molecule antagonists of the progesterone receptor (PR) signaling pathway (AID 1346795; active = well fitted inhibition curve with a large enough effect in the signal ratio in the repeat runs, not every such curve was filed as active; the % refers to the signal ratio; note: potency is the fitted concentration of half-maximal effect)
# Sequence of Progesterone receptor (Homo sapiens) (P06401 whole entry, looked up): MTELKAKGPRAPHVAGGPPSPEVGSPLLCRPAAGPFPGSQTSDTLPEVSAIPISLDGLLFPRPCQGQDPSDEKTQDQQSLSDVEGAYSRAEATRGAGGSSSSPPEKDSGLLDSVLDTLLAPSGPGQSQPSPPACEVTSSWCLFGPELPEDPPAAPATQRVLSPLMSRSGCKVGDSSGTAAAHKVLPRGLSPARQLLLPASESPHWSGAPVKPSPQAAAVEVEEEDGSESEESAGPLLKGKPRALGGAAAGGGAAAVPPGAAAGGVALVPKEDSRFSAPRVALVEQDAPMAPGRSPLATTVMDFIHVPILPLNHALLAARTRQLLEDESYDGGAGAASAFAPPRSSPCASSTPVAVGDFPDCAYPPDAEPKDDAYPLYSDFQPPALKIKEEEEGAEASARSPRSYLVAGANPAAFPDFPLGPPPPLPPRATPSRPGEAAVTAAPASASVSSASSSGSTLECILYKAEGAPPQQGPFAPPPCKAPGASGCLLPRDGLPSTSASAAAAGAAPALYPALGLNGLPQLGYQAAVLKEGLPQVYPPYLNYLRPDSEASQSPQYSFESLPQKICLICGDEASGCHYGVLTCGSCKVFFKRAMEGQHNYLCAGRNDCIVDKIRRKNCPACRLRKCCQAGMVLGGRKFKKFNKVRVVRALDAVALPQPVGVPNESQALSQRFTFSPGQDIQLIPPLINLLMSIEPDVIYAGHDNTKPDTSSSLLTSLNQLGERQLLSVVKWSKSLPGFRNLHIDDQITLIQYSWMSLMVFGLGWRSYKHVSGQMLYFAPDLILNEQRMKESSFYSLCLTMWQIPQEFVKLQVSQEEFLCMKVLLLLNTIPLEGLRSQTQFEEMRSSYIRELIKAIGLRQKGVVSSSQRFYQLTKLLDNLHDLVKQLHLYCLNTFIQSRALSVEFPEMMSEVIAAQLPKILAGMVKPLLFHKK
# Summary of the method: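 In HEK293T cells bearing the PR-UAS-bla reporter, compound effects on promegestone-driven (1 nM) beta-lactamase expression are assessed after 16 hr using a fluorescent FRET substrate incubated 2 hr at room temperature.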
# [2] = qHTS assay to identify small molecule antagonists of the progesterone receptor (PR) signaling pathway - cell viability counter screen (AID 1346798); note: nearly all actives have a fitted effect of over 50% in size; note: potency is the fitted concentration of half-maximal effect
# Summary of the method: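 Following a 4 hr attachment, PR-UAS-bla HEK293T cells in charcoal-stripped FBS medium were exposed to compounds with R5020 for 16 hr; CellTiter-Glo was added and luminescence read after 30 min at room temperature.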
# [3] = qHTS assay to identify small molecule agonists of the progesterone receptor (PR) signaling pathway - cell viability counter screen (AID 1346799; calls by dose curve; note: nearly all actives have a fitted effect of over 45% in size; note: potency is the fitted concentration of half-maximal effect)
# Summary of the method: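 Here, 3,000 PR-UAS-bla HEK293T cells per well were treated with compounds for 16 hr after a 6 hr preincubation at 37C and 5% CO2; cell viability is the CellTiter-Glo luminescence signal.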
# [4] = qHTS assay to identify small molecule agonists of the TGF-beta/Smad signaling pathway - cell viability counter screen (AID 1346829); note: top concentration of the series differs between compounds; nearly all actives have a fitted effect of over 45% in size
# Summary of the method: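 Here the cytotoxicity of library compounds is measured in SBE-bla HEK 293T cells treated for 5 hr, using CellTiter-Glo added to wells already read for the beta-lactamase reporter.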
# [5] = qHTS assay to identify small molecule agonists of the TGF-beta/Smad signaling pathway (AID 1346859; active = well fitted activation curve with a large enough effect in the signal ratio in the repeat runs, not every such curve was filed as active; the % refers to the signal ratio; note: series mostly up to about 77 µM)
# Summary of the method: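 Each well held 4,000 SBE-bla HEK 293T cells incubated overnight before compound addition; 5 hr later the cleavable FRET substrate went on for 2 hr at room temperature, and fluorescence was read at two emissions.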
# [6] = biological target: Thyrotropin-releasing hormone receptor (Homo sapiens) (UniProt P34981); assay: qHTS assay to identify small molecule antagonists of the thyrotropin-releasing hormone receptor (TRHR) signaling pathway (AID 1346877; active = well fitted inhibition curve with a large enough effect in the repeat runs, not every such curve was filed as active; note: series mostly up to about 51 µM)
# Sequence of Thyrotropin-releasing hormone receptor (Homo sapiens) (P34981 whole entry, looked up): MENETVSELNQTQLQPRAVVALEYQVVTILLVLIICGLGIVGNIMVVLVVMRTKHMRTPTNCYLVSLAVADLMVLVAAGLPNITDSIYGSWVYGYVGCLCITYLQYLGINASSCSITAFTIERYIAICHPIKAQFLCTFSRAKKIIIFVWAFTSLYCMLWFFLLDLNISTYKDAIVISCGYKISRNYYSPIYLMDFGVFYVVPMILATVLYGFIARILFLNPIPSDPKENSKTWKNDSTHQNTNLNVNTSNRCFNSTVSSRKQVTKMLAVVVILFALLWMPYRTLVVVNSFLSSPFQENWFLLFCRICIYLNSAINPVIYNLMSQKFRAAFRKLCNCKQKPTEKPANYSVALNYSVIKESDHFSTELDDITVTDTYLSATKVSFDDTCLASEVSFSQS
# Summary of the method: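 Calcium signal in dye-loaded TRHR/HEK293 cells; compounds added 5 min before TRH (1 nM final); fluorescence monitored 3 min at 1 s steps.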
# [7] = biological target: Thyrotropin-releasing hormone receptor (Homo sapiens) (UniProt P34981); assay: qHTS assay to identify small molecule agonists of the thyrotropin-releasing hormone receptor (TRHR) signaling pathway (AID 1346891; calls by dose curve; note: series mostly up to about 58 µM)
# Summary of the method: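 Screening of agonists relied on calcium signalling in HEK293 cells expressing human TRHR: dye loading 2 h at 37 °C preceded compound addition and a 3-min fluorescence time course.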
# [8] = Human pregnane X receptor (PXR) small molecule agonists, qHTS cell viability counter screen (AID 1346977); note: nearly all actives have a fitted effect of over 50% in size; note: potency is the fitted concentration of half-maximal effect
# Summary of the method: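 Tox21 qHTS format; PXR-Luc HepG2, 2,000/well, charcoal-stripped FBS 5%. Cpd exposure 24hr. Read: CellTiter-Fluor fluorescence, multiplexed with luciferase.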
# [9] = Caspase-3/7 induction in HepG2 cells by small molecules, qHTS assay (AID 1346978); note: nearly all actives have a fitted effect of over 15% in size; note: potency is the fitted concentration of half-maximal effect
# Summary of the method: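 Wild-type HepG2 cells, 2,000/well, settled 5 hr at 37 C and 5% CO2, then compound-treated for 17 hr; caspase-3/7 activity read by luminescent Caspase-Glo 3/7 after 30 min at room temperature.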
# [10] = Caspase-3/7 induction in CHO-K1 cells by small molecules, qHTS cell viability counter screen (AID 1346979); note: nearly all actives have a fitted effect of over 35% in size; note: potency is the fitted concentration of half-maximal effect
# Summary of the method: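 CellTiter-Fluor viability check, qHTS format: wild-type CHO-K1, 16hr compound treatment, 1hr reagent incubation, fluorescence read.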
# [11] = Caspase-3/7 induction in CHO-K1 cells by small molecules, qHTS assay (AID 1346980); note: nearly all actives have a fitted effect of over 15% in size
# Summary of the method: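 Wild-type CHO-K1 cells exposed to compounds for 17hr at 37 C, 5% CO2. Caspase-3/7 activity then measured by Caspase-Glo 3/7 luminescence after 30min at room temperature.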
# [12] = biological target: Nuclear receptor subfamily 1 group I member 2 (Homo sapiens) (UniProt O75469); assay: Human pregnane X receptor (PXR) small molecule agonists, qHTS assay (AID 1346982); note: nearly all actives have a fitted effect of over 35% in size; note: potency is the fitted concentration of half-maximal effect
# Sequence of Nuclear receptor subfamily 1 group I member 2 (Homo sapiens) (O75469 whole entry, looked up): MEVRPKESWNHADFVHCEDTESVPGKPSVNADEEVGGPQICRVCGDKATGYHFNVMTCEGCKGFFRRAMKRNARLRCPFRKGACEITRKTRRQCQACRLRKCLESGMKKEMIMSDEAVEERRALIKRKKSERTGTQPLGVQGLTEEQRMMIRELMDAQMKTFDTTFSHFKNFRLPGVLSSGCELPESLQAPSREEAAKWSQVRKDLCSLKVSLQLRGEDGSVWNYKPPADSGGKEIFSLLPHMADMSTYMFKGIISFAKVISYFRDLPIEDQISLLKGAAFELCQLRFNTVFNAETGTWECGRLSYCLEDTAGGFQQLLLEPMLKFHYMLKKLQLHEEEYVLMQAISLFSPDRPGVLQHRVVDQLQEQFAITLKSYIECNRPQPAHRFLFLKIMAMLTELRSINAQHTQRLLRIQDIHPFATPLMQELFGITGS
# Summary of the method: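 Tox21 qHTS; PXR-Luc HepG2; compounds pinned from DMSO; 24 hr, 37 C; ONE-Glo luciferase detection, 30 min room temperature.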
# [13] = biological target: Acetylcholinesterase (Homo sapiens) (UniProt P22303); assay: Acetylcholinesterase (AChE) small molecule antagonists: colormetric cell-based qHTS assay (AID 1347395; calls by dose curve; note: nearly all actives have a fitted effect of over 30% in size; note: potency is the fitted concentration of half-maximal effect)
# Sequence of Acetylcholinesterase (Homo sapiens) (P22303 whole entry, looked up): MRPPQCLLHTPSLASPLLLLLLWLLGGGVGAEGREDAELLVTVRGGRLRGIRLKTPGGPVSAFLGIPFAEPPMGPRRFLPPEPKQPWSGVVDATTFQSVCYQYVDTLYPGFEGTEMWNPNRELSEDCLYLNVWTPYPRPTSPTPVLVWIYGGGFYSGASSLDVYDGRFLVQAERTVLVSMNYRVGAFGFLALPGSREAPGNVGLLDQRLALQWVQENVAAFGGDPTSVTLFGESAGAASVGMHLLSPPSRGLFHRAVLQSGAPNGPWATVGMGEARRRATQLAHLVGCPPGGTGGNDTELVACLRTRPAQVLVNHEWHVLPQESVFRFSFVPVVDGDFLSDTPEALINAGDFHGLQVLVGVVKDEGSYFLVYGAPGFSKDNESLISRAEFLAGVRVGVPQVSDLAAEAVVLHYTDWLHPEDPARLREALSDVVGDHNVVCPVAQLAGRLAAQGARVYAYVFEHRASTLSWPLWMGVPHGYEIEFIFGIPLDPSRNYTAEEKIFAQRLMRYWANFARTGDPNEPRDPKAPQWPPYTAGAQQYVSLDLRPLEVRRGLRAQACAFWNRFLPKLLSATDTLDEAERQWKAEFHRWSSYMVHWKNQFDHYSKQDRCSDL
# Summary of the method: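 AChE inhibition read colorimetrically via DTNB–thiocholine in SH-SY5Y cells. Compound 30 min, substrate 90 min, both 37 C.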
# [14] = biological target: Acetylcholinesterase (Homo sapiens) (UniProt P22303); assay: Acetylcholinesterase (AChE) small molecule antagonists: enzyme-based qHTS assay (AID 1347397; calls by dose curve; note: nearly all actives have a fitted effect of over 55% in size; note: potency is the fitted concentration of half-maximal effect); settings: Potency: AChE enzyme activity inhibition; outcome: AChE enzyme activity inhibition
# Summary of the method: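 In this quantitative HTS, compounds from the Tox21 10K collection were preincubated 30 min at ambient temperature with recombinant human AChE dispensed at 50 mU/mL. Hydrolysis of acetylthiocholine was then followed for 10 min by DTNB colour development.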
# [15] = biological target: Acetylcholinesterase (Homo sapiens) (UniProt P22303); assay: Acetylcholinesterase (AChE) small molecule antagonists: fluorescence cell-based qHTS assay (AID 1347398; calls by dose curve; note: nearly all actives have a fitted effect of over 50% in size; note: potency is the fitted concentration of half-maximal effect); settings: Potency: AChE activity; outcome: AChE activity
# Summary of the method: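 Cells (SH-SY5Y) attached overnight, were dosed with compound or DMSO vehicle for 30 min at 37 C, and then incubated 40 min at room temperature with acetylthiocholine and Thiolite Green; green fluorescence indexed AChE activity.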
# [16] = Caspase-3/7 induction in HepG2 cells by small molecules, qHTS cell viability counter screen (AID 1346981); note: series mostly up to about 92 µM; nearly all actives have a fitted effect of over 30% in size
# Summary of the method: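 After a 5-hr attachment period at 37 C and 5% CO2, wild-type HepG2 cells received compounds in DMSO. Sixteen hours later CellTiter-Fluor was dispensed and the fluorescent signal quantified after a further hour.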
# [17] = biological target: Nuclear receptor subfamily 1 group I member 2 (Rattus norvegicus) (UniProt Q9R1A7); assay: Rat pregnane X receptor (rPXR) activation by small molecules, qHTS assay (AID 1346983); settings: rPXR luciferase reporter cells, One-Glo luminescence, 24 h; active compounds read high; note: nearly all actives have a fitted effect of over 20% in size
# Sequence of Nuclear receptor subfamily 1 group I member 2 (Rattus norvegicus) (Q9R1A7 whole entry, looked up): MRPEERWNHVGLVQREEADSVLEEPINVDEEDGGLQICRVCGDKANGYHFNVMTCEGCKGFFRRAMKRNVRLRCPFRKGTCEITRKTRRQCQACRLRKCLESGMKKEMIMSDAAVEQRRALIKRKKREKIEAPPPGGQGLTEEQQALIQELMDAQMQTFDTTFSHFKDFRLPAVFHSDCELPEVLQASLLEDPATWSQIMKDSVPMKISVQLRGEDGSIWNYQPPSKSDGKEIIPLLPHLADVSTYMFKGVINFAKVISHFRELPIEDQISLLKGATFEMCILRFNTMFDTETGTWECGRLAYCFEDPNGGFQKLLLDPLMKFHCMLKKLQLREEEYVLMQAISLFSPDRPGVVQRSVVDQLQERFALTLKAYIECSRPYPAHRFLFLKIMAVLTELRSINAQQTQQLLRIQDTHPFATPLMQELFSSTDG
# Summary of the method: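 Cell-based rPXR activation assay: rPXR cells, 2,000 per well, rested 5hr at 37 C, then exposed to compounds in DMSO for 24 hr at 37 C. Luciferase activity read by One-Glo luminescence after 30 min at room temperature.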
# [18] = biological target: Nuclear receptor subfamily 1 group I member 2 (Homo sapiens) (UniProt O75469); assay: CYP3A4 induction through human pregnane X receptor (PXR) by small molecules, qHTS assay (AID 1346984); note: nearly all actives have a fitted effect of over 40% in size
# Summary of the method: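 Cells (DPX-2; HepG2 with PXR element plus CYP3A4-promoter luciferase) settled 5hr, then were treated 24hr at 37C. A 3hr, 3uM-final Luciferin-IPA step preceded luminescence measurement with One-Glo.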
# [19] = qHTS assay to identify small molecule antagonists of the TGF-beta/Smad signaling pathway - cell viability counter screen (AID 1346824); note: nearly all actives have a fitted effect of over 50% in size; note: potency is the fitted concentration of half-maximal effect
# Summary of the method: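 SBE-bla HEK 293T cells, incubated overnight, then compound plus 0.25 ng/mL TGF-beta1 (stock added) for 5 hr at 37 C. Viability was read in the same wells by CellTiter-Glo luminescence after 30 min at room temperature.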
# [20] = biological target: Nuclear receptor subfamily 1 group I member 2 (Homo sapiens) (UniProt O75469); assay: Human pregnane X receptor (PXR) activation by small molecules, qHTS assay (AID 1346985); note: nearly all actives have a fitted effect of over 40% in size
# Summary of the method: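 DPX-2 cells (HepG2 co-transfected with a PXR response element and a CYP3A4-promoter luciferase construct) were seeded at 2,000 per well, rested 5 hr at 37C, then exposed to DMSO-dissolved compounds for 24 hr. Activation was read as luciferase luminescence.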
SMILES,Potency [1],Potency [2],Potency [3],Potency [4],outcome [5],Potency [6],outcome [7],Potency [8],Potency [9],Potency [10],Potency [11],Potency [12],Potency [13],Potency [14],Potency [15],Potency [16],max activation [17] [%],outcome [18],Potency [19],Potency [20]
Cc1nc(N(C)C)nc(OC(=O)N(C)C)c1C,inactive,inactive,inactive,inactive,inactive,inactive,inactive,inactive,inactive,inactive,inactive,inactive,11.2 µM (active),10 µM (active),11.2 µM (active),–,–,–,–,–
O=C1CC[C@@]2(O)[C@H]3Cc4ccc(O)c5c4[C@@]2(CCN3CC2CC2)[C@H]1O5,inactive,inactive,inactive,inactive,inactive,inactive,inactive,inactive,inactive,inactive,inactive,–,inactive,inactive,inactive,inactive,-2.95,–,–,–
CCOC(=O)c1cncn1C(C)c1ccccc1 (stereo unspecified),inactive,inactive,inactive,inactive,inactive,–,–,inactive,–,inactive,–,26.6 µM (active),inactive,inactive,inactive,inactive,0.791,inactive,–,–
CCC(C)(C)O,inactive,inactive,inactive,inactive,inactive,–,inactive,inactive,inactive,inactive,inactive,inactive,inactive,inactive,inactive,inactive,–,–,inactive,–
Oc1cccc(Cl)c1,inactive,inactive,inactive,inactive,inactive,inactive,inactive,inactive,–,inactive,inactive,–,inactive,inactive,inactive,inactive,–,–,–,–
CC(C)(C#N)C(C)(C)C#N,inactive,inactive,inactive,inactive,inactive,–,–,inactive,inactive,–,inactive,inactive,inactive,inactive,inactive,inactive,–,–,–,–
CCSCc1ccccc1OC(=O)NC,inactive,inactive,inactive,inactive,inactive,–,inactive,inactive,–,inactive,inactive,inactive,10 µM (active),20 µM (active),22.4 µM (active),inactive,–,–,–,–
C[CH2][Hg][S]c1ccccc1C(=O)O,1.54 µM (active) and 3.35 µM (active),2.73 µM (active) and 6.68 µM (active),1.93 µM (active) and 6.68 µM (active),inactive,–,–,–,3.44 µM (active) and 6.68 µM (active),inactive,1.72 µM (active) and 1.88 µM (active),inactive,–,–,–,–,–,-14.1,–,43.6 µM (active) and 19 µM (active),–
CCCC[P+](CC)(CCCC)CCCC (tested in a mixture with another compound),inactive,inactive,inactive,inactive,inactive,–,inactive,inactive,–,inactive,–,inactive,–,inactive,inactive,inactive,–,–,–,–
O=CC=O,inactive,inactive,inactive,inactive,inactive,–,–,inactive,inactive,inactive,–,inactive,inactive,inactive,inactive,inactive,-4.84,inactive,inactive,inactive
C=CCc1ccc(OC(=O)Cc2ccccc2)c(OC)c1,inactive,inactive,inactive,inactive,inactive,–,inactive,inactive,–,inactive,inactive,inactive,inactive,inactive,inactive,inactive,–,–,–,–
Cc1cnc(C2=NC(C)(C(C)C)C(=O)N2)c(C(=O)O)c1 (stereo unspecified),inactive,inactive,inactive,inactive,inactive,–,inactive,inactive,inactive,inactive,inactive,–,inactive,inactive,inactive,inactive,–,–,inactive,–
COC(=O)Cc1ccccc1,inactive,inactive,inactive,inactive,inactive,–,–,inactive,inactive,inactive,inactive,–,inactive,inactive,inactive,inactive,–,–,inactive,–
CC(C)CCON=O,inactive,inactive,inactive,inactive,inactive,inactive,inactive,inactive,inactive,inactive,inactive,inactive,inactive,inactive,inactive,–,-3.41,inactive,–,inactive
CCOP(=S)(OCC)Oc1ccc(S(C)=O)cc1 (stereo unspecified),inactive,inactive,inactive,inactive,inactive,–,inactive,inactive,inactive,inactive,inactive,38.6 µM (active),–,inactive,–,inactive,–,–,–,–
Cc1cccc(C)c1NC1=NCCCS1,inactive,inactive,inactive,inactive,–,inactive,inactive,inactive,inactive,inactive,–,–,inactive,inactive,inactive,inactive,–,–,inactive,–
CCCCCCCCn1sccc1=O,34.4 µM (active) and 1.43 µM (active),48.7 µM (active) and 1.14 µM (active),43.4 µM (active),–,inactive,–,inactive,50.1 µM (active) and 25.5 µM (active),25.5 µM (active),12.2 µM (active) and 11.4 µM (active),inactive,21.7 µM (active) and 4.04 µM (active),inactive,inactive,inactive,–,–,–,–,–
C#CC(O)(C=CCl)CC (stereo unspecified),inactive,inactive,inactive,inactive,inactive,–,–,inactive,inactive,inactive,inactive,–,inactive,inactive,inactive,inactive,–,–,inactive,–
